# Read-outs that look alike come from different tables or passages of the source.
# Experiments:
# FYN = conditions: concentration: 1 μM, replicates: in singlicate; n = 1
# GAK = conditions: concentration: 1 μM, replicates: in singlicate; n = 1
# GCN2(Kin.Dom.2,S808G) = test system: T1, GCN2(Kin.Dom.2,S808G); conditions: concentration: 1 μM, replicates: in singlicate; n = 1
# T1 construct: gene EIF2AK4
# GRK1 = conditions: concentration: 1 μM, replicates: in singlicate; n = 1
# GRK2 = test system: T2, GRK2; conditions: concentration: 1 μM, replicates: in singlicate; n = 1
# T2 construct: gene ADRBK1
# GRK3 = test system: T3, GRK3; conditions: concentration: 1 μM, replicates: in singlicate; n = 1
# T3 construct: gene ADRBK2
# GRK4 = conditions: concentration: 1 μM, replicates: in singlicate; n = 1
# GRK7 = conditions: concentration: 1 μM, replicates: in singlicate; n = 1
# GSK3A = conditions: concentration: 1 μM, replicates: in singlicate; n = 1
# GSK3B = conditions: n = 1
# HASPIN = test system: T4, HASPIN; conditions: concentration: 1 μM, replicates: in singlicate; n = 1
# T4 construct: gene GSG2
# HCK = conditions: concentration: 1 μM, replicates: in singlicate; n = 1
# HIPK1 = conditions: concentration: 1 μM, replicates: in singlicate; n = 1
# HIPK2 = conditions: concentration: 1 μM, replicates: in singlicate; n = 1
# HIPK3 = conditions: concentration: 1 μM, replicates: in singlicate; n = 1
# HIPK4 = conditions: concentration: 1 μM, replicates: in singlicate; n = 1
# HPK1 = conditions: concentration: 1 μM, replicates: in singlicate; n = 1
# HUNK = conditions: concentration: 1 μM, replicates: in singlicate; n = 1
# ICK = conditions: concentration: 1 μM, replicates: in singlicate; n = 1
# IGF1R = conditions: concentration: 1 μM, replicates: in singlicate; n = 1
# [1] = concentration: 1 μM, replicates: in singlicate
# 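Further: KINOMEscan kinase panel screen.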
compound,measurement,setting,value
O=C(O)C(F)(F)F.O=c1[nH]ccc2nc(N[C@@H]3CCNC3)nc(Nc3cc(Cl)cc(Cl)c3)c12 [GSK2188764],%Inh,FYN,52%
same,%Inh,GAK,74%
same,%Inh,"GCN2(Kin.Dom.2,S808G)",69%
same,%Inh,GRK1,92%
same,%Inh,GRK2,47%
same,%Inh,GRK3,32%
same,%Inh,GRK4,86%
same,%Inh,GRK7,70%
same,%Inh,GSK3A,49%
same,%Inh,GSK3B; [1],19%
same,%Inh,HASPIN,86%
same,%Inh,HCK,0%
same,%Inh,HIPK1,27%
same,%Inh,HIPK2,6%
same,%Inh,HIPK3,54%
same,%Inh,HIPK4,0%
same,%Inh,HPK1,95.7%
same,%Inh,HUNK,0%
same,%Inh,ICK,12%
same,%Inh,IGF1R,0%
Cc1ccc(NC(=O)c2ccnc(N3CCCCC3)c2)cc1-c1ccc(C(=O)NCC2CC2)cc1 [GW775610],%Inh,FYN,2%
same,%Inh,GAK,0%
same,%Inh,"GCN2(Kin.Dom.2,S808G)",14%
same,%Inh,GRK1,8%
same,%Inh,GRK2,16%
same,%Inh,GRK3,14%
same,%Inh,GRK4,19%
same,%Inh,GRK7,0%
same,%Inh,GSK3A,0%
same,%Inh,GSK3B; [1],0%
same,%Inh,HASPIN,0%
same,%Inh,HCK,0%
same,%Inh,HIPK1,11%
same,%Inh,HIPK2,9%
same,%Inh,HIPK3,0%
same,%Inh,HIPK4,0%
same,%Inh,HPK1,24%
same,%Inh,HUNK,0%
same,%Inh,ICK,25%
same,%Inh,IGF1R,0%
O=C1NC(=O)C(c2ccccc2Cl)=C1Nc1cccc(Cl)c1 [SB-342409],%Inh,FYN,22%
same,%Inh,GAK,7%
same,%Inh,"GCN2(Kin.Dom.2,S808G)",0%
same,%Inh,GRK1,13%
same,%Inh,GRK2,0%
same,%Inh,GRK3,36%
same,%Inh,GRK4,26%
same,%Inh,GRK7,0%
same,%Inh,GSK3A,45%
same,%Inh,GSK3B; 1 µM,33%
same,%Inh,HASPIN,0%
same,%Inh,HCK,0%
same,%Inh,HIPK1,0%
same,%Inh,HIPK2,0%
same,%Inh,HIPK3,2%
same,%Inh,HIPK4,3%
same,%Inh,HPK1,49%
same,%Inh,HUNK,0%
same,%Inh,ICK,45%
same,%Inh,IGF1R,20%
O=C(Nc1n[nH]c2nc(-c3cccc(O)c3)ccc12)C1CC1 [SB-711805],%Inh,FYN,0%
same,%Inh,GAK,23%
same,%Inh,"GCN2(Kin.Dom.2,S808G)",12%
same,%Inh,GRK1,24%
same,%Inh,GRK2,0%
same,%Inh,GRK3,0%
same,%Inh,GRK4,24%
same,%Inh,GRK7,3%
same,%Inh,GSK3A,98.8%
same,%Inh,GSK3B; 1 µM,96.3%
same,%Inh,HASPIN,45%
same,%Inh,HCK,15%
same,%Inh,HIPK1,57%
same,%Inh,HIPK2,27%
same,%Inh,HIPK3,31%
same,%Inh,HIPK4,7%
same,%Inh,HPK1,0%
same,%Inh,HUNK,0%
same,%Inh,ICK,53%
same,%Inh,IGF1R,0%
Cl.N#CCc1ccc(Nc2nccc(Nc3ccc(Oc4ccccc4)cc3)n2)cc1 [GW639905],%Inh,FYN,74%
same,%Inh,GAK,31%
same,%Inh,"GCN2(Kin.Dom.2,S808G)",36%
same,%Inh,GRK1,0%
same,%Inh,GRK2,0%
same,%Inh,GRK3,45%
same,%Inh,GRK4,0%
same,%Inh,GRK7,0%
same,%Inh,GSK3A,0%
same,%Inh,GSK3B; [1],8%
same,%Inh,HASPIN,0%
same,%Inh,HCK,94.7%
same,%Inh,HIPK1,0%
same,%Inh,HIPK2,0%
same,%Inh,HIPK3,14%
same,%Inh,HIPK4,0%
same,%Inh,HPK1,36%
same,%Inh,HUNK,0%
same,%Inh,ICK,0%
same,%Inh,IGF1R,0%
CN(c1ccc(NC(=O)Nc2cccc(Cl)c2)cc1)c1ccnc(N)n1.Cl [GW830707],%Inh,FYN,10%
same,%Inh,GAK,10%
same,%Inh,"GCN2(Kin.Dom.2,S808G)",0%
same,%Inh,GRK1,0%
same,%Inh,GRK2,0%
same,%Inh,GRK3,1%
same,%Inh,GRK4,0%
same,%Inh,GRK7,1%
same,%Inh,GSK3A,17%
same,%Inh,GSK3B; [1],1%
same,%Inh,HASPIN,32%
same,%Inh,HCK,0%
same,%Inh,HIPK1,0%
same,%Inh,HIPK2,18%
same,%Inh,HIPK3,0%
same,%Inh,HIPK4,79%
same,%Inh,HPK1,0%
same,%Inh,HUNK,51%
same,%Inh,ICK,7%
same,%Inh,IGF1R,0%
Cl.Cl.NC(CNC(=O)c1cc(Br)c(-c2ccnc3[nH]ccc23)s1)c1ccccc1 (centres unmarked) [GSK1322949],%Inh,FYN,17%
same,%Inh,GAK,85%
same,%Inh,"GCN2(Kin.Dom.2,S808G)",0%
same,%Inh,GRK1,3%
same,%Inh,GRK2,39%
same,%Inh,GRK3,70%
same,%Inh,GRK4,76%
same,%Inh,GRK7,75%
same,%Inh,GSK3A,0%
same,%Inh,GSK3B; [1],3%
same,%Inh,HASPIN,92.6%
same,%Inh,HCK,0%
same,%Inh,HIPK1,65%
same,%Inh,HIPK2,68%
same,%Inh,HIPK3,73%
same,%Inh,HIPK4,97.3%
same,%Inh,HPK1,69%
same,%Inh,HUNK,0%
same,%Inh,ICK,0%
same,%Inh,IGF1R,0%
Cc1cccc(Nc2nc(N[C@H]3CCCC[C@H]3N)ncc2C(N)=O)c1.Cl [GSK986310],%Inh,FYN,52%
same,%Inh,GAK,55%
same,%Inh,"GCN2(Kin.Dom.2,S808G)",72%
same,%Inh,GRK1,0%
same,%Inh,GRK2,0%
same,%Inh,GRK3,17%
same,%Inh,GRK4,6%
same,%Inh,GRK7,1%
same,%Inh,GSK3A,24%
same,%Inh,GSK3B; [1],19%
same,%Inh,HASPIN,18%
same,%Inh,HCK,0%
same,%Inh,HIPK1,0%
same,%Inh,HIPK2,0%
same,%Inh,HIPK3,21%
same,%Inh,HIPK4,0%
same,%Inh,HPK1,79%
same,%Inh,HUNK,0%
same,%Inh,ICK,16%
same,%Inh,IGF1R,0%
O=C(O)C(F)(F)F.O=c1[nH]ccc2nc(N[C@@H]3CCNC3)nc(Nc3ccc4c(c3)S(=O)(=O)CC4)c12 [GSK2181306],%Inh,FYN,43%
same,%Inh,GAK,76%
same,%Inh,"GCN2(Kin.Dom.2,S808G)",97.3%
same,%Inh,GRK1,95.2%
same,%Inh,GRK2,49%
same,%Inh,GRK3,60%
same,%Inh,GRK4,88%
same,%Inh,GRK7,65%
same,%Inh,GSK3A,97.8%
same,%Inh,GSK3B; [1],92.1%
same,%Inh,HASPIN,90%
same,%Inh,HCK,59%
same,%Inh,HIPK1,75%
same,%Inh,HIPK2,84%
same,%Inh,HIPK3,93.3%
same,%Inh,HIPK4,56%
same,%Inh,HPK1,96.7%
same,%Inh,HUNK,0%
same,%Inh,ICK,68%
same,%Inh,IGF1R,19%
Cc1cc(-c2ccnc(Nc3cccc(C#N)c3)n2)cc(C)c1O [GSK1440913],%Inh,FYN,0%
same,%Inh,GAK,79%
same,%Inh,"GCN2(Kin.Dom.2,S808G)",0%
same,%Inh,GRK1,6%
same,%Inh,GRK2,0%
same,%Inh,GRK3,0%
same,%Inh,GRK4,90.7%
same,%Inh,GRK7,0%
same,%Inh,GSK3A,93.8%
same,%Inh,GSK3B; [1],26%
same,%Inh,HASPIN,60%
same,%Inh,HCK,0%
same,%Inh,HIPK1,98.3%
same,%Inh,HIPK2,98.9%
same,%Inh,HIPK3,98.2%
same,%Inh,HIPK4,88%
same,%Inh,HPK1,65%
same,%Inh,HUNK,43%
same,%Inh,ICK,79%
same,%Inh,IGF1R,0%

# — paper PMC5540273 (PLoS ONE, 2017)
